Read-out in assay [1]: Interleukin-8 (IL8), CXCL8 (gene 3576)
As to the kind of experiment: BSK_3C_IL8: BioMAP Diversity Plus: 3C Assay for Interleukin-8 (IL8) Biomarker Activity (AID 2283020). The settings on record: primary human endothelial cells (HUVEC); actives raise or lower the signal. The gist of the method:
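Primary human umbilical vein endothelial cells (3C system) were exposed to test chemical for 24 h, then IL-8 was quantified by ELISA. Responses were fitted bidirectionally against DMSO vehicle as baseline.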

Read-out in assay [2]: Monokine induced gamma interferon (MIG), CXCL9 (gene 4283)
As to the kind of experiment: BSK_3C_MIG: BioMAP Diversity Plus: 3C Assay for Monokine induced gamma interferon (MIG) Biomarker Activity (AID 2283021).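 On AC50: MIG protein level measured by immunoassay in the treated endothelial cultures.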 The following applies: primary human endothelial cells (HUVEC); actives raise or lower the signal. In a few lines: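 Primary human umbilical vein endothelial cells in the 3C system were exposed to chemical for 24 h, after which MIG was quantified by ELISA. Activity was fitted bidirectionally against DMSO as negative control and baseline.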

For assay [3], the target named is human Vitamin D Receptor (VDR), VDR (gene 7421) (UniProt P11473). As to the kind of experiment: ATG_VDR_TRANS: Attagene TRANS-FACTORIAL HepG2 Assay for human Vitamin D Receptor (VDR) (AID 2283022; active means hit-call score of the fitted dose curve at least 0.9, where 1 is the maximum). In a few lines: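 Multiplexed TRANS reporter in HepG2; 24 h treatment; reporter mRNA by RT-PCR plus capillary electrophoresis; upregulation scored relative to DMSO.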
Sequence of human Vitamin D Receptor (VDR), VDR (gene 7421) (P11473 whole entry, looked up): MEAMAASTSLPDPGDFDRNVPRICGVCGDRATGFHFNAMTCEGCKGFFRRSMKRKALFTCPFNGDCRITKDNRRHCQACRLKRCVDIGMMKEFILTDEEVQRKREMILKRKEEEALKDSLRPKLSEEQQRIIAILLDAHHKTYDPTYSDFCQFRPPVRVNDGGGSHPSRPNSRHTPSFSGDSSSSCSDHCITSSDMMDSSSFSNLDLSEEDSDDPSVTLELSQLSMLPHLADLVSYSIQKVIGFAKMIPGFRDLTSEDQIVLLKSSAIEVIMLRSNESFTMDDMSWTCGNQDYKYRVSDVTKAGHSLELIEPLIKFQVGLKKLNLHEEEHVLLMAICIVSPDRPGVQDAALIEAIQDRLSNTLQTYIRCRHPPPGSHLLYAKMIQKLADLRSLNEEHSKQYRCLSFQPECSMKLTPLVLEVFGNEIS

Assay [4] is described as follows: BSK_3C_SRB: Viability Assessment in the BioMAP Diversity Plus: 3C Assay (AID 2283023).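 Further: cells read 24 h after compound dosing; fitted both ways against DMSO so a hit may be signal rise or drop.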 The settings on record: primary human endothelial cells (HUVEC). The gist of the method: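 Overt cytotoxicity is gauged in parallel confluent HUVEC cultures by SRB total-protein staining at the time of biomarker measurement, 24 h after dosing. Gain or loss of signal is fitted versus DMSO.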

Read-out in assay [5]: Matrix Metallopeptidase 1 (MMP1), MMP1 (gene 4312)
In words: BSK_BE3C_MMP1: BioMAP Diversity Plus: BE3C Assay for Matrix Metallopeptidase 1 (MMP1) Biomarker Activity (AID 2283024). The following applies: primary human bronchial epithelial cells; actives raise or lower the signal. The gist of the method:
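Primary human bronchial epithelial cells were dosed with test chemicals, and MMP1 levels were measured by ELISA 24 h later. Data were fitted bidirectionally against DMSO as the negative control and activity baseline.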

A short description of assay [6]: BSK_3C_Vis: BioMAP Diversity Plus: 3C Assay for Morphology Visualization (AID 2283025).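 Further: fitted both ways so gain or loss versus DMSO counts.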 The following applies: primary human endothelial cells (HUVEC). In a few lines:
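Human umbilical vein endothelial cells in the 3C system were imaged by light microscopy 24 h after chemical dosing to record cell morphology. Activity was fitted bidirectionally against DMSO as negative control and baseline; the endpoint serves as a background control.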

A short description of assay [7]: BSK_BE3C_SRB: Viability Assessment in the BioMAP Diversity Plus: BE3C Assay (AID 2283028).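 On AC50: fitted both ways so AC50 may mark signal gain or loss versus DMSO.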 The following applies: primary human bronchial epithelial cells. The gist of the method:
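SRB total-protein staining (0.1%, after TCA fixation) of chemically dosed human bronchial epithelial primary cells at 24 h; DMSO serves as the negative control for bidirectional curve fitting.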

Read-out in assay [8]: Thrombomodulin, THBD (gene 7056)
As to the kind of experiment: BSK_3C_Thrombomodulin: BioMAP Diversity Plus: 3C Assay for Thrombomodulin Biomarker Activity (AID 2283029). The following applies: primary human endothelial cells (HUVEC); actives raise or lower the signal. In a few lines: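 Primary human umbilical vein endothelial cells (3C system) were exposed to chemical for 24 h, then thrombomodulin levels were measured by ELISA. Activity was fitted bidirectionally against the DMSO negative control as baseline.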

Read-out in assay [9]: Pselectin, SELP (gene 6403)
As to the kind of experiment: BSK_4H_Pselectin: BioMAP Diversity Plus: 4H Assay for Pselectin Biomarker Activity (AID 2283026). The following applies: primary human endothelial cells (HUVEC); actives raise or lower the signal. In a few lines:
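Primary human umbilical vein endothelial cells were exposed to test chemical for 24 h, then cell-surface P-selectin was quantified by ELISA. Activity was fitted bidirectionally against DMSO as negative control and baseline.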

The nature of assay [10]: BSK_4H_SRB: Viability Assessment in the BioMAP Diversity Plus: 4H Assay (AID 2283027).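 Further: cells exposed to compound for 24 h before staining.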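 On AC50: curves fitted both ways versus DMSO so AC50 may be loss or gain.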 The following applies: primary human endothelial cells (HUVEC). The gist of the method: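 Absorbance at 560 nm of SRB-stained total protein served as the viability read-out in confluent primary human umbilical vein endothelium 24 h after chemical treatment. Curves were fitted bidirectionally against DMSO as negative control.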

Several values for one entry are separate records, joined by “and”; a condition that tells them apart may be missing. Equal entries are not always repeated. Records with an inconclusive call do not appear. Some structures have more than one record in an assay (separate samples or runs), and their calls can disagree. Activity calls are given as the source filed them. How the source made its calls, unless noted: active means hit-call score of the fitted dose curve at least 0.9, where 1 is the maximum; inactive means score below 0.9.

As to `COc1nc(C)nc(NC(=O)NS(=O)(=O)c2ccccc2Cl)n1`, the result in [1], in assay [2], in [3], in assay [4], in assay [5] and in assay [6] was inactive. The result in assay [7] and in [8] was inactive.

A word on the AC50: it is the concentration giving half of the maximal activity seen. Turning to `N#Cc1cc(Br)c(O)c(Br)c1`, the outcome in assay [1], in [2], in assay [5], in assay [6], in assay [7] and in assay [8] was inactive. In addition, the AC50 in assay [4] was 20 µM (active).

`Cc1cc(Cl)ccc1OCC(=O)O`: the outcome in [1], in assay [2], in [4], in assay [5], in [6] and in assay [9] was inactive. Moreover, the result in assay [7] and in [8] was inactive.

Take `CCNc1nc(Cl)nc(NCC)n1`: the outcome in assay [1], in assay [2], in assay [3], in [4], in assay [5] and in [6] was inactive. Also, the outcome in [7] and in [8] was inactive.

With `CO/C=C(/C(=O)OC)c1ccccc1Oc1cc(Oc2ccccc2C#N)ncn1`, the AC50 is 38.1 µM (active) and 33.2 µM (active) and 32.7 µM (active) in [2]; 20 µM (active) [middle of 4 runs] in assay [4]; 39.6 µM (active) and 42 µM (active) in assay [6]. Moreover, the result in assay [2], in assay [3], in assay [5], in assay [6], in assay [7] and in [8] was inactive.

As for `N#CC(CCc1ccc(Cl)cc1)(Cn1cncn1)c1ccccc1` (stereo unspecified), the outcome in assay [1], in assay [2], in [5] and in assay [8] was inactive. The AC50 in assay [4] is 20 µM (active); in [6] it was 39 µM (active); in assay [7], 13.5 µM (active).

As to `CNC(=S)S`, the result in assay [1], in assay [2], in assay [3], in assay [5], in assay [7] and in [8] was inactive. For the same molecule, the AC50 in [4] was 13.3 µM (active); in assay [6] it was 13.2 µM (active).

With `C=CCC1=C(C)[C@@H](OC(=O)[C@@H]2[C@@H](C=C(C)C)C2(C)C)CC1=O`, the AC50 is 35.4 µM (active) in [1], 25.8 µM (active) in assay [4], 13.7 µM (active) in [6] and 18.8 µM (active) in assay [7]. The outcome in [2], in assay [3], in assay [5] and in assay [8] was inactive.

As to `COC(=O)N(OC)c1ccccc1COc1ccn(-c2ccc(Cl)cc2)n1`, the AC50 in [1] is 13.5 µM (active); in [4], 20 µM (active); in [6] it was 13.7 µM (active); in assay [7], 28.1 µM (active); in [8], 3.97 µM (active). Besides, the result in assay [2] and in assay [5] was inactive.

`COP(=S)(OC)Oc1nc(Cl)c(Cl)cc1Cl`: the result in [1], in assay [2], in assay [5], in [7] and in assay [8] was inactive. In addition, the AC50 in assay [4] was 20 µM (active); in [6] it was 39 µM (active).

On to `CNC(=O)ON=CC(C)(C)SC`, for which the outcome in assay [1], in assay [2], in [4], in assay [5], in assay [6] and in [9] was inactive. In addition, the outcome in assay [10], in assay [7] and in assay [8] was inactive.

In the case of `C#CCOS(=O)OC1CCCCC1Oc1ccc(C(C)(C)C)cc1` (stereo unspecified), the AC50 in assay [1] was 7.04 µM (active); in assay [2] it was 20 µM (active); in assay [4], 12.3 µM (active); in assay [6], 5.07 µM (active); in assay [10] it was 11.3 µM (active); in [7] it was 22.7 µM (active). Moreover, the outcome in assay [5] and in [8] was inactive.

As for `COc1ccc(C(c2ccc(OC)cc2)C(Cl)(Cl)Cl)cc1`, the AC50 in [1] was 24.9 µM (active); in assay [4], 20.1 µM (active); in [5] it was 6.22 µM (active); in [6] it was 15.2 µM (active); in assay [7] it was 19.4 µM (active). Moreover, the outcome in assay [2], in [3] and in [8] was inactive.

Regarding `CC(C)C1(C)N=C(c2nc3ccccc3cc2C(=O)O)NC1=O` (stereo unspecified), the result in [1], in [2], in [4], in assay [5], in assay [6] and in assay [7] was inactive. Also, the outcome in assay [8] was inactive.

For `CCc1nn(C)c(C(=O)NCc2ccc(C(C)(C)C)cc2)c1Cl`, the AC50 in assay [1] is 20 µM (active); in assay [2], 34 µM (active); in [4] it was 25.3 µM (active); in [6], 37.2 µM (active); in assay [7] it was 30.2 µM (active). The result in assay [5] and in assay [8] was inactive.

For the origin of these results see PubChem BioAssay (EPA / NIEHS).
